Measured values from PubChem BioAssay AID1851 (National Center for Advancing Translational Sciences (NCATS), 2009).
“And” between values parts separate entries of the source, which are not always exact repeats. Equal entries are not always repeated. About 5,100 (32%) of roughly 16,000 compounds were called active. About 25% were inconclusive and are not listed. The list shows a part of the results. Unmarked numbers belong to inactive results. The call rests on the fitted dose curve; in most records, active means well fitted curve in the direction sought with a large enough effect; inconclusive means small, poorly fitted or top-dose-only effect, or effect the other way; inactive means no such curve, though single readings can be large or run the other way.

The molecules below were run against Cytochrome P450 3A4 (Homo sapiens) (UniProt P08684) (assay: Cytochrome panel assay with activity outcomes). Conditions: recombinant CYP, pro-luciferin dealkylation, luminescence, p450-cyp3a4; series mostly up to 57.1 µM; activity, negative = inhibition: at the top concentration.
Sequence of Cytochrome P450 3A4 (Homo sapiens) (P08684 whole entry, looked up): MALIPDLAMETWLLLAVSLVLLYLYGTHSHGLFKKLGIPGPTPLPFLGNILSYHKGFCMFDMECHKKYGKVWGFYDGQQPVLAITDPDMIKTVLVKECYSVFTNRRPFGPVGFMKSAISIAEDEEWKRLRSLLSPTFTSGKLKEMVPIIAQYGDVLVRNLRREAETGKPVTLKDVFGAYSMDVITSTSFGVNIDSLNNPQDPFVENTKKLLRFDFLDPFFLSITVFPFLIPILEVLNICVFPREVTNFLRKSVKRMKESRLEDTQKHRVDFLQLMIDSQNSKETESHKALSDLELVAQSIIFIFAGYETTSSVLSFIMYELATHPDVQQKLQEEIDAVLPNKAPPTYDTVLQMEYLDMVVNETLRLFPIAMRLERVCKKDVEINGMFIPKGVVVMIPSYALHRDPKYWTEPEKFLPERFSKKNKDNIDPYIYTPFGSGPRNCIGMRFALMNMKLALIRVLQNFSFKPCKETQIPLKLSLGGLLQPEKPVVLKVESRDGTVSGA
On the % scale 0 is the no-effect control and ±100 the full control effect.

Row | Structure (SMILES) | AC50 | activity, negative = inhibition
1 | Cc1sc2nc(C3CC3)nc(SCC(=O)N3CC(=O)Nc4ccccc43)c2c1C | 2.24 µM (active) | –
2 | Cc1ccc(/C=N/NC(=O)CSc2nc3nc(C)cc(C)n3n2)cc1 | 15.8 µM (active) | –
3 | C[C@]1(O)CC[C@H]2[C@H]3CC=C4N5CCN=C5CC[C@@]4(C)[C@H]3CC[C@@]21C | – | -12.7% [at 11.4 µM]
4 | O=C1[C@H]2[C@H]3[C@H](O)[C@H](O)C/C(=N/OCc4ccccc4)[C@H]3CC[C@@H]2C(=O)N1Cc1ccc2c(c1)OCO2 | 1 µM (active) | –
5 | CN(C)c1ccc(-c2cncnc2Nc2ccc(F)cc2)cc1 | 0.794 µM (active) | –
6 | COc1ccc(CNc2ncnc3ccc(-c4c(C)noc4C)cc23)c(OC)c1 | 3.16 µM (active) | –
7 | COC(=O)[C@@]1(Cc2ccc(F)cc2)[C@H]2c3cc(C(=O)N(C)C)n(Cc4ccc(C)o4)c3C[C@H]2CN1C(=O)c1ccccc1 | 2.51 µM (active) | –
8 | CS(=O)c1ccccc1-c1nc(-c2cc(C(F)(F)F)cc(C(F)(F)F)c2)no1 (stereo unspecified) | – | 15.3% [at 2.29 µM]
9 | CC(C)(C)[Si](C)(C)c1c2c(nc3ccc(OCc4ccccc4)cc13)-c1cccc(=O)n1C2 | 15.8 µM (active) | –
10 | CCCCCC1CCC(C(=O)NNC(=S)NCC)CC1 (stereo unspecified) | – | -1.07% [at 2.29 µM]
11 | c1ccc(-c2nnc(SCc3nc4ccccc4[nH]3)n2Cc2ccco2)cc1 | 2 µM (active) | –
12 | O=c1n(-c2ccccc2)c(=O)n2n1CC[C@H]1/C(=N\OC[C@@H](O)COCc3ccco3)[C@H]3O[C@@H]3[C@@H](O)[C@@H]12 | – | -24.1% [at 11.4 µM] and -23% [at 11.4 µM]
13 | COc1ccccc1-c1ccc2ncnc(N(C)C)c2c1 | 5.01 µM (active) | –
14 | COc1ccc(CNc2ncncc2-c2ccccc2OC)c(OC)c1 | 0.316 µM (active) | –
15 | Clc1ccccc1-c1nc(NCCN2CCOCC2)c2ccccc2n1 | 15.8 µM (active) | –
16 | CCOc1ccc2[nH]c(=O)c(CN(CCc3ccccc3)C(=O)N3CCOCC3)cc2c1 | 7.94 µM (active) | –
17 | COc1cccc(/C=N/n2c(=S)n(C)c3cc(C)c(C)cc32)c1OC | – | -9.43% [at 2.29 µM]
18 | C[C@@H](C(=O)Nc1ccc2ccccc2c1)[C@@H]1C[C@@]1(C)[C@@H](NC(=O)OCc1ccccc1)c1ccccc1 | 7.94 µM (active) | –
19 | Clc1ccc(CSc2ncnc3c2ncn3[C@@H]2CCCCO2)cc1 | – | 11.8% [at 11.4 µM]
20 | Cc1ccc(OCC(O)CNC(=O)c2ccccc2C(=O)O)cc1 (stereo unspecified) | 28.2 µM (active) | –
21 | CC(C)CCOc1ccc(NC(=O)C2OC3OC(C)(C)OC3C3OC(C)(C)OC23)cc1 (stereo unspecified) | – | -3.7% [at 2.29 µM]
22 | O=S(=O)(c1ccccc1)c1cnc(-c2cccnc2)nc1-c1ccc(Cl)cc1Cl | 2.82 µM (active) | –
23 | COc1ccc(C(=O)N2CCC3(CCCN(Cc4cc(C(F)(F)F)cc(C(F)(F)F)c4)C3)CC2)cc1 | 10 µM (active) | –
24 | CC(C)n1nnnc1-c1cc(Cl)cc(Cl)c1 | – | 11.3% [at 2.29 µM]

Row | Structure (SMILES) | AC50 | activity, negative = inhibition
25 | C=CC[C@@H]1C=C[C@H](O/N=C(\C)CCN2CCc3nc(CC)c(CC)cc3C2)[C@H](CO)O1 | – | -75.9% [at 11.4 µM]
26 | CCOC(=O)c1sc(NC(C)=O)nc1-c1ccccc1 | – | -5.57% [at 2.29 µM]
27 | ClC(Cl)(Cl)C(N1CCN(c2ccccc2)CC1)N1CCN(c2ccccc2)CC1 | – | -3.89% [at 11.4 µM]
28 | N#C/C(=C\c1ccc(N2CCCC2)c([N+](=O)[O-])c1)c1nc2ccccc2[nH]1 | 1.58 µM (active) | –
29 | COc1ccc2nc(C)cc(SCC(=O)NNC(=O)COc3ccccc3)c2c1 | 2.82 µM (active) | –
30 | FC(F)(F)c1nnc(-c2ccccc2)nc1Sc1ccccc1 | – | -29.6%
31 | O=C(/C=C\NCC(=O)c1ccccc1)c1ccccc1 | 15.8 µM (active) | –
32 | Cc1ccc(/C=C2\Sc3ccccc3C2=O)s1 | 20 µM (active) | –
33 | O=C(O)c1cc(=O)[nH]c(SCc2ccccc2)n1 | – | 0.661% [at 11.4 µM]
34 | CC(C(=O)Nc1ccccc1Sc1ccccc1)N(c1ccccc1)S(C)(=O)=O (stereo unspecified) | 5.01 µM (active) | –
35 | CCc1cc(C(c2ccccc2OC)N2CCOCC2)c(NC(=O)c2ccccc2)s1 (stereo unspecified) | 4.47 µM (active) | –
36 | CC(=O)N1CCC[C@@]2(CCN(c3ncccn3)C2)C1 | – | -5.73%
37 | CSc1nc(N)c2ncn([C@@H]3O[C@@H](COP(=O)(O)OP(=O)(O)O)[C@@H](O)[C@H]3O)c2n1 | – | -2.32%
38 | Nc1nccc(Nc2ccc(S(N)(=O)=O)cc2)n1 | – | -5.22% [at 11.4 µM]
39 | Cc1ccc(C(CC(=O)c2ccco2)SCCO)cc1 (stereo unspecified) | – | -23.2%
40 | Cc1onc(-c2c(F)cccc2Cl)c1C(=O)N[C@H]1C(=O)N2[C@H]1SC(C)(C)[C@H]2C(=O)O | inactive | –
41 | C/C(=N\NC(N)=S)c1ccc[nH]1 | – | -6.66% [at 11.4 µM]
42 | CN1CC(c2ccccn2)C2(SC(=S)N(Cc3ccccc3)C2=O)C12C(=O)Nc1ccccc12 (stereo unspecified) | 4.47 µM (active) | –
43 | Cc1ccc(N(C(C)C(=O)Nc2cc(Cl)ccc2Oc2ccccc2)S(C)(=O)=O)cc1 (stereo unspecified) | 4.47 µM (active) | –
44 | CSc1nsc(SC)c1NC(=O)OCC1CCCO1 (stereo unspecified) | – | -5.42% [at 11.4 µM]
45 | CN(C)Cc1ccccc1-c1cncnc1NCc1cccnc1 | 1.58 µM (active) | –
46 | COc1cccc(Cn2nnc3c(=O)[nH]c(C4CCCN(C(=O)c5ccccc5Cl)C4)nc32)c1 (stereo unspecified) | 2 µM (active) | –
47 | CO[C@H]1COC(=O)C/C=C\[C@@H](C)COC(=O)[C@H]2CCCN2C(=O)C/C=C\[C@H]1C | – | -22.4% [at 11.4 µM]
48 | CCc1ccc(C2=Nn3c(nnc3-c3cccs3)SC2)cc1 | 25.1 µM (active) | –

Row | Structure (SMILES) | AC50 | activity, negative = inhibition
49 | CO[C@@H]1COC(=O)[C@H]2CCCN2C(=O)C/C=C\[C@@H](C)[C@H](OC)COC(=O)[C@H]2CCCN2C(=O)C/C=C\[C@H]1C | – | -3.39% [at 11.4 µM]
50 | O=C1CSC(c2ccccn2)N1c1ccc(Cl)c(Cl)c1 (stereo unspecified) | – | 11%
51 | O=C1O[C@@H]([C@H](O)[C@H](O)[C@H](O)CO)[C@@H](O)[C@@H]1O | – | -1% [at 11.4 µM]
52 | CN1CCN(c2ccnc(-c3ccoc3)n2)CC1 | – | -2.76%
53 | CN(C)S(=O)(=O)c1nc(Cl)c2[nH]cnc2n1 | – | -5.34% [at 11.4 µM]
54 | COc1ccc(C(=O)Nc2ccc(Cl)cc2C(=O)NCCN2CCOCC2)cc1 | 14.1 µM (active) | –
55 | O=C(Nc1ccc2ccccc2c1)c1onc2c1CCCC2 | – | -20.2%
56 | CCOC(=O)CCN1C(=O)[C@H]2[C@@H]3[C@H](O)C=CC(=O)[C@H]3CC[C@H]2C1=O | – | -11.5% [at 11.4 µM]
57 | Cc1cccc(-c2nc(CN3CCCC(C(=O)NC4CCCCC4)C3)c(C)o2)c1 (stereo unspecified) | 3.16 µM (active) | –
58 | CCCCC(=O)Nc1cc(OCC)c(NC(=O)c2ccccc2[N+](=O)[O-])cc1OCC | 7.08 µM (active) | –
59 | CCCCNC(=O)C1CCN(Cc2ccccn2)CC1 | – | -14.9%
60 | c1ccc2c(NC3CCNCC3)nc(-c3ccoc3)nc2c1 | – | -5.63%
61 | CCOC(=O)C[C@@H](C(=O)OCC)[C@@H]1CCCCC1=O | – | -10.4% [at 11.4 µM]
62 | Cc1ccc2nc(-c3ccccc3)cc(C(=O)NCCCn3ccnc3)c2c1 | 0.562 µM (active) | –
63 | O=C(OCCNC(=O)c1ccc2ccccc2n1)c1ccc(F)cc1 | 14.1 µM (active) | –
64 | COc1ccc(C(=O)N2CCC3(CCCN(C(=O)Nc4cccc(C#N)c4)C3)CC2)cc1 | 6.31 µM (active) | –
65 | CC(NC(=O)CSc1nc(=O)cc(N)n1CCc1ccccc1)c1ccccc1 (stereo unspecified) | 0.178 µM (active) | –
66 | COc1ccc(NC(=O)N2CC[C@@]3(CCCN(C(=O)c4ccc(OC)cc4)C3)C2)cc1 | 15.8 µM (active) | –
67 | CCOC(=O)c1c(NC(=O)Cn2cc([N+](=O)[O-])cn2)sc2c1CCC2 | 10 µM (active) | –
68 | CCn1c(N)nc2ccccc21 | – | -22.1%
69 | CNC(=O)CCc1nc(-c2ccc(C(C)(C)C)cc2)no1 | – | -15.1%
70 | Cc1cc(C)c2nc3c(c([C@H](O)[C@@H]4CCCCN4)c2c1)CC/C3=C/c1ccc(Cl)cc1 | – | -1.86% [at 11.4 µM]
71 | O=C(O)Cc1c(O)ccc2ccccc12 | – | -10.5% [at 11.4 µM]
